Pol beta inh = DNA polymerase beta (human) inhibition; 340,000 compounds, 1.3% hits; P06746; Pol beta primer extension/strand displacement, fluorescence kinetic; AID 485314; Potency, µM (top dose mostly 114 µM), without a hit: at the highest dose activity change, negative = inhibition, most hits filed as inhibitors; further: on the % scale 0 is the no-effect control and ±100 the full control effect
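Kinetic readout of DNA synthesis with strand displacement by Pol beta. Compound and 10 nM enzyme sit 15 min at room temperature; 50 nM substrate starts the reaction, read immediately and at 10 min.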
POLI inh = blocks human DNA polymerase iota activity | 390,000 compounds, 1% hits | Q9UNA4 | Pol iota fluorescent replication assay, 10 min | Potency, µM (doses to about 115 µM), for the others: at the highest dose activity, negative = inhibition, most hits filed as inhibitors
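Pol iota at 10 nM preincubated 15 min with compounds at room temperature; reaction started with fluorescent substrate, 50 nM final. Fluorescence read kinetically at 0 and 10 min; buffer-only wells as negative control.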
POLH inh = DNA polymerase eta (human) inhibition; 390,000 compounds, 1.2% hits; Q9Y253; recombinant Pol eta, fluorescent DNA replication assay; Potency, µM (top dose mostly 114 µM), for the others: at the top dose activity change, negative = inhibition, usual class: inhibitors; further: on the % scale 0 is the no-effect control and ±100 the full control effect
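Pol eta at 10 nM preincubated with compounds 15 min at room temperature; reaction started with fluorescent substrate (50 nM final) and read kinetically at 0 and 10 min.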
Pol kappa inh = inhibitors of human DNA polymerase kappa; 400,000 compounds, 0.53% hits; Potency, µM (top dose mostly 107 µM), for inactives: at the top dose activity, negative = inhibition, hits mostly inhibitors; AID 588579; purified Pol kappa, fluorescent DNA synthesis assay, 10 min; further: on the % scale 0 is the no-effect control and ±100 the full control effect
Target sequence (Q9UBT6 whole entry, looked up): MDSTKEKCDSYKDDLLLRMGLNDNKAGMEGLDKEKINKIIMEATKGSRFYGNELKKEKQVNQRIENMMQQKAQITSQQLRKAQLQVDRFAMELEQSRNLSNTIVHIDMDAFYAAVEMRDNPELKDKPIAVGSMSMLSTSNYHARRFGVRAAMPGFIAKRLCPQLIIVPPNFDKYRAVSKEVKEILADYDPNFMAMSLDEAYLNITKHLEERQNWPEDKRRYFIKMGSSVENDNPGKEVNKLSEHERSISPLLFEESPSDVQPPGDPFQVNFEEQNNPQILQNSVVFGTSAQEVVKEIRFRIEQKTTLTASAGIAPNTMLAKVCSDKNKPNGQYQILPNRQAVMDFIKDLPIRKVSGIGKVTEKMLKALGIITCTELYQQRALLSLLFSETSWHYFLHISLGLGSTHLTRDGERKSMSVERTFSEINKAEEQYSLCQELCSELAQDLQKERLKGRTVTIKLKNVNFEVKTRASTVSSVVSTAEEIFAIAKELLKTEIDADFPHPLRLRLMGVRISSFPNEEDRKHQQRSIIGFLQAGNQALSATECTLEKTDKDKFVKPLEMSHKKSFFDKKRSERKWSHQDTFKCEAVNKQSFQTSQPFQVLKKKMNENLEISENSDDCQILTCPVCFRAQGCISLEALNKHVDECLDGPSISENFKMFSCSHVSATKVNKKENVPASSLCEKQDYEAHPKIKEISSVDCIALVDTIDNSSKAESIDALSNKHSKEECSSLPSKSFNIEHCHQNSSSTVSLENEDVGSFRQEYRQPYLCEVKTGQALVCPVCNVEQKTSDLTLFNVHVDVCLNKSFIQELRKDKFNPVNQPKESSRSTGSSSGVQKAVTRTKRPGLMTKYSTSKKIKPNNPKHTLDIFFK
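Inhibition of 10 nM Pol kappa is measured by a fluorescent read-out at 0 and 10 min following addition of 50 nM substrate (final), with a 15-min room-temperature compound preincubation.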
KAT2A inh = inhibitors of human GCN5L2 histone acetyltransferase; Q92830; GCN5L2 HAT assay, ThioGlo1 CoA-SH fluorescence; Potency, µM (doses to about 58.9 µM), for the others: at the highest dose activity change, negative = inhibition, most hits filed as inhibitors; 390,000 compounds, 0.21% hits; AID 504327; further: on the % scale 0 is the no-effect control and ±100 the full control effect
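Enzyme at 20nM final was mixed with library compounds for 15 min at room temperature. Peptide H3(1-25) at 75uM, acetyl-CoA at 70uM and ThioGlo1 at 50uM were then added. Plates were read immediately and after 20 min (Ex340nm/Em540nm).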
GLS inhibitor = inhibitors of human glutaminase (GLS); GLS enzymatic activity, qHTS titration; AID 624170; 410,000 compounds, 0.21% hits; Potency, µM (top dose mostly 45.5 µM), without a hit: top-dose activity change, negative = inhibition, usual class: inhibitors; O94925; further: on the % scale 0 is the no-effect control and ±100 the full control effect
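Enzyme dispensed in phosphate buffer (45 mM, pH 8.2, 0.02% Tween-20), compounds pinned in, then 1 mM L-glutamine solution and the glutamate oxidase–HRP–Amplex Red mix added; fluorescence read immediately and again after 30 min at room temperature.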
Starred values were filed as active, the others as inactive; ? = inconclusive; · = no result shown; ! = not confirmed by another sample; [ ] = remark or other dose. In the library only some 2.4% were active in any assay of this set; here they are far more common. The call rests on the fitted dose curve; in most records, active means well fitted inhibition curve with a large enough effect; inconclusive means small, poorly fitted or top-dose-only effect, or another doubt; inactive means no such curve, though single readings can be large or run the other way. Potency means the concentration at half of the fitted maximal effect.

SMILES	Pol beta inh	POLI inh	POLH inh	Pol kappa inh	KAT2A inh	GLS inhibitor
CCn1nnc2c(N3CCCC3)ncnc21	·	14%	·	0%	·	·
COc1ccc(NC(=O)CSC2=Nc3ccccc3C3=NC(CC(=O)NCc4ccc(F)cc4)C(=O)N23)cc1 (stereo unspecified)	4%	-9%	16%	-5%[60.1 µM]	-4%	-3%
CN(C)c1ccc(/C=C/c2nc3ccccc3s2)cc1	27%	89µM*!	-4%	?	1%	17%
COc1ccc2cc(CNc3ccc(OC)c(OC)c3)c(=O)n(CC(=O)Nc3ccc(C)cc3)c2c1	-3%	4%	-21%	3%	-13%	-5%
COc1ccc(CN(Cc2ccccc2)C(=O)c2ccco2)cc1COc1ccc(NC(C)=O)cc1	·	-19%	·	3%	·	·
COc1ccc(C)cc1NC(=O)C1CCN(S(=O)(=O)Cc2ccccc2)CC1	0%	34%	-8%	0%	0%	0%
COCCN(C(=O)COC(=O)/C=C/c1ccco1)c1c(N)n(Cc2ccccc2)c(=O)[nH]c1=O	28µM*	?	?	-32%	-5%	-20%
CC1(C)CC2C1CC[C@]1(C)CCC3C(C(=O)O)CC(=O)O[C@]32C1 (stereo partly specified)	·	·	·	-5%[60.1 µM]	7.9µM*	·
COC(=O)c1ccc2c(=O)n(CCCCCC(=O)NCCc3ccccc3)c(=O)[nH]c2c1	8%	13%	-13%	4%[60.1 µM]	0%	11µM*
COc1cc([N+](=O)[O-])ccc1NC(=O)Nc1cnccn1	25%	-4%	79µM*	10%	?	-3%
Clc1cccc(CNc2ncnc3nc[nH]c23)c1	·	?	·	3%	·	·
COc1ccc(C(=O)OCC(=O)c2cc(OC)ccc2OC)c(OC)c1	14%	36%	-22%	-15%	-9%	-1%
O=C(CCc1nnc2n(Cc3ccc(Cl)cc3)c(=O)c3ccccc3n12)N1CCN(c2ccccn2)CC1	12%	8%	2%	-3%	3%	11µM*
Fc1ccc(-c2nnc(Cc3nnc(-c4ccc(F)cc4)o3)o2)cc1	40µM*	-5%[58.9 µM]	3%	-16%	-2%	-1%
CCC(Cn1nnc2ccccc2c1=O)NC(=O)Nc1ccc(C)cc1C (stereo unspecified)	-8%	0%	-14%	-5%	-5%	-10%
C=C1CCN(C(CC(C)C)C(=O)Nc2nc3ccc(Cl)cc3s2)S(=O)(=O)c2ccccc21 (stereo unspecified)	·	2%	·	-6%	·	·
O=c1c(O[C@H]2O[C@@H](CO)[C@H](O)[C@@H](O)[C@@H]2O)c(-c2ccc(O)cc2)oc2cc(O)cc(O)c12	·	-1%	?	-8%	-7%	-2%
CS(=O)(=O)c1ccc(C(=O)OCC(=O)NCc2cccs2)cc1[N+](=O)[O-]	·	?	45µM*	-12%	-4%	-3%
CS(=O)(=O)Nc1ccc(C(=O)NCC2CCCO2)cc1 (stereo unspecified)	-1%	-2%	-11%	-8%	3%	-6%
Nc1n[nH]c(=S)n1/N=C1/C(=O)Nc2ccccc21	?	-6%	6%	-22%	7.1µM*	-25%
CC(C)(C)OC(=O)N1C2C=CC1C1=COCCN1C2=O (stereo unspecified)	·	-3%	·	5%	·	·
Cc1ccc(N2CCN(c3nc4ccc(C)cc4n4nnnc34)CC2)c(C)c1	9%	32%	-13%	3%	-3%	2%
CCCCn1c(N)c(N(CC(C)C)C(=O)c2cc(-c3ccco3)nc3ccccc23)c(=O)[nH]c1=O	·	40µM*	28µM*	?	-5%	8%
COc1ccc(NCc2ccc([N+](=O)[O-])s2)c(OC)c1	22µM*	-9%	?	-28%	-5%	35%
O=[N+]([O-])c1ccccc1C1Nc2cccc3cccc(c23)N1	10%	?	-9%	-28%	-4%	8.9µM*
SMILES	Pol beta inh	POLI inh	POLH inh	Pol kappa inh	KAT2A inh	GLS inhibitor
C=CCOc1cccc(C2/C(=C(/O)c3ccc4c(c3)CC(C)O4)C(=O)C(=O)N2CCN2CCOCC2)c1 (stereo unspecified)	-19%	89µM*	-3%	-14%	-10%	1%
Cc1ccc(-c2cc(C(F)(F)F)n3nc(-c4cccc(Br)c4)cc3n2)cc1	44%	89µM*	-5%	?	4%	-5%
Cn1nc([N+](=O)[O-])c(C(C#N)c2ccccn2)c(Cl)c1=O (stereo unspecified)	-3%	?	-3%	-18%	-10%	-6%
COc1ccc(-n2ccn(CC(=O)NCc3ccc(C)cc3)c(=O)c2=O)cc1OC	2%	-21%	-1%	-27%	-1%	-5%
O=C(/C=C/c1ccncc1)c1ccc(NC(=O)c2ccccc2F)cc1	16µM*	?	-15%	-10%	-13%	0%
Cc1ccc(C)n1-c1ccc(C(=O)NCC2CCCO2)cc1 (stereo unspecified)	40µM*	?	?	-13%	-8%	13%
Cc1c(CCO)sc[n+]1CCc1ccccc1	·	6%	·	10%	·	·
CCCCC1=CC2=C(c3ccco3)C(=O)C(C)(OC(=O)c3ccc(OC)cc3)C(=O)C2=CN1CCc1ccccn1 (stereo unspecified)	50µM*	11µM*	-24%	-15%	-25%	21%
O=C(Nc1cccc(-c2cn3cccnc3n2)c1)c1ccc(Br)o1	1%	79µM*	-7%	?	1%	-2%
O=C(Nc1nnc(C23CC4CC(CC(C4)C2)C3)s1)c1ccc(N2C(=O)CCC2=O)cc1	10µM*	?	?	-41%	?	-4%
COc1ccc(CCNC(=O)CCCCn2c(=O)c3ccccc3n(Cc3cccc(C)c3)c2=O)cc1OC	0%	17%	-18%	3%	-4%	1%
O=c1c(-c2ccccc2)coc2cc(O)cc(O)c12	·	·	·	1.8µM*	28µM*	·
Nc1cccc(Nc2ccccc2)c1	-1%	19%	-4%	-1%	-10%	3%
O=C(OC1CCCCC1)c1ccc2c(c1)C1C=CCC1C(C(=O)O)N2 (stereo unspecified)	2.2µM*	·	·	·	20µM*	·
Cc1cnc(C(=O)OCC(=O)c2ccccc2)cn1	·	4%	12%	9%	-7%	1%
Cc1cc(O)c(-c2cc(O)c(C)cc2O)cc1O	5%	?	-7%	?	16µM*	?
CC(C)CC[n+]1ccn(-c2nc3ccccc3nc2[N-]S(=O)(=O)c2ccccc2)c1	79µM*	22%	-12%	-11%	33%	-7%
NC(=O)COc1ccc(Nc2nnc(-c3ccc(O)cc3)c3ccccc23)cc1	?	-22%	-11%	-9%	-8%	7.9µM*
N#Cc1c2c(c(-c3ccco3)[nH]c1=O)CCCC2	2%	28µM*	-6%	?	-3%	-1%
COc1cc(=O)n2c(-c3ccccc3)csc2n1	-9%	3%	-13%	-5%	-6%	-4%
CCCc1nn2c(=O)cc(COc3ccc(/C=C(\C#N)C(=O)Nc4ccccc4)cc3)nc2s1	?	-28%	-2%	-5%	2%	-12%
N/C(=N\OC(=O)c1ccc(Br)cc1)c1cccc([N+](=O)[O-])c1	18µM*	?	1%	-9%	-5%	-6%
